The target in this experiment is pT7_6His-AlfaTag-ZIF268 (human, UniProt P18146 335-423). Kind of experiment: PADIT-seq. The following applies: dsDNA, one strand shown.

The sequence “CTCGAGGATATCAAGATCTGGCCTCGGCGCGAGCGCGGGAACCTCTAGCTAGCCGACTCACTATAGGGATAATCGCCCTGAGCAAAGACC” gave a binding signal of 0.0892 ± 0.102 log2FC.
Turning to “CTCGAGGATATCAAGATCTGGCCTCGGCGCGCCACGCGGAACCTCTAGCTAGCCGACTCACTATAGGGATAATCGCCCTGAGCAAAGACC”, the binding signal came to 0.0182 ± 0.0932 log2FC.
Turning to “CTCGAGGATATCAAGATCTGGCCTCGGCCGCCCACCTGGAACCTCTAGCTAGCCGACTCACTATAGGGATAATCGCCCTGAGCAAAGACC”, the binding signal came out at 0.259 ± 0.108 log2FC.
“CTCGAGGATATCAAGATCTGGCCTCGGCGCGTGGATCGGAACCTCTAGCTAGCCGACTCACTATAGGGATAATCGCCCTGAGCAAAGACC” yielded a binding signal of 0.142 ± 0.102 log2FC.
Sequence “CTCGAGGATATCAAGATCTGGCCTCGGCGCGTGGCTAGGAACCTCTAGCTAGCCGACTCACTATAGGGATAATCGCCCTGAGCAAAGACC” showed a binding signal of 0.021 ± 0.107 log2FC.
Consider “CTCGAGGATATCAAGATCTGGCCTCGGCGCGTGGCAAGGAACCTCTAGCTAGCCGACTCACTATAGGGATAATCGCCCTGAGCAAAGACC”, for which the binding signal came to 0.0121 ± 0.1 log2FC.
With “CTCGAGGATATCAAGATCTGGCCTCGGCGCGTGGGTAGGAACCTCTAGCTAGCCGACTCACTATAGGGATAATCGCCCTGAGCAAAGACC”, the binding signal is 1.97 ± 0.0958 log2FC.
The sequence “CTCGAGGATATCAAGATCTGGCCTCGGCAAGTGGGCGGGAACCTCTAGCTAGCCGACTCACTATAGGGATAATCGCCCTGAGCAAAGACC” registered a binding signal of 2.06 ± 0.0801 log2FC.
In turn, “CTCGAGGATATCAAGATCTGGCCTCGGCGCGTGGCGCGGAACCTCTAGCTAGCCGACTCACTATAGGGATAATCGCCCTGAGCAAAGACC” came in with a binding signal of 0.0413 ± 0.108 log2FC.
With “CTCGAGGATATCAAGATCTGGCCTCGGCGATTGGGCGGGAACCTCTAGCTAGCCGACTCACTATAGGGATAATCGCCCTGAGCAAAGACC”, the binding signal was 0.0131 ± 0.0888 log2FC.
The same measure for “CTCGAGGATATCAAGATCTGGCCTCGGCCGCTGCCGCGGAACCTCTAGCTAGCCGACTCACTATAGGGATAATCGCCCTGAGCAAAGACC”: 0.0482 ± 0.0994 log2FC; for “CTCGAGGATATCAAGATCTGGCCTCGGCCGCCCACTCGGAACCTCTAGCTAGCCGACTCACTATAGGGATAATCGCCCTGAGCAAAGACC”: 0.873 ± 0.0842 log2FC; for “CTCGAGGATATCAAGATCTGGCCTCGGCCGCCCACACGGAACCTCTAGCTAGCCGACTCACTATAGGGATAATCGCCCTGAGCAAAGACC”: 1.63 ± 0.0957 log2FC.
As to “CTCGAGGATATCAAGATCTGGCCTCGGCCGCCCAAACGGAACCTCTAGCTAGCCGACTCACTATAGGGATAATCGCCCTGAGCAAAGACC”, the binding signal stood at 0.0706 ± 0.0989 log2FC.
The same measure for “CTCGAGGATATCAAGATCTGGCCTCGGCGCGTGGGGAGGAACCTCTAGCTAGCCGACTCACTATAGGGATAATCGCCCTGAGCAAAGACC”: 0.871 ± 0.0966 log2FC; for “CTCGAGGATATCAAGATCTGGCCTCGGCCGCCCACGAGGAACCTCTAGCTAGCCGACTCACTATAGGGATAATCGCCCTGAGCAAAGACC”: 0.778 ± 0.094 log2FC; for “CTCGAGGATATCAAGATCTGGCCTCGGCGCGTGCGCGGGAACCTCTAGCTAGCCGACTCACTATAGGGATAATCGCCCTGAGCAAAGACC”: 0.264 ± 0.107 log2FC.
In turn, “CTCGAGGATATCAAGATCTGGCCTCGGCGGATGGGCGGGAACCTCTAGCTAGCCGACTCACTATAGGGATAATCGCCCTGAGCAAAGACC” displayed a binding signal of 0.0532 ± 0.0937 log2FC.
“CTCGAGGATATCAAGATCTGGCCTCGGCCACCCACGCGGAACCTCTAGCTAGCCGACTCACTATAGGGATAATCGCCCTGAGCAAAGACC” yielded a binding signal of 2.1 ± 0.135 log2FC.
Consider “CTCGAGGATATCAAGATCTGGCCTCGGCGCGTGGAAAGGAACCTCTAGCTAGCCGACTCACTATAGGGATAATCGCCCTGAGCAAAGACC”, for which the binding signal worked out at 0.108 ± 0.113 log2FC.
On to “CTCGAGGATATCAAGATCTGGCCTCGGCCGCCCCCGCGGAACCTCTAGCTAGCCGACTCACTATAGGGATAATCGCCCTGAGCAAAGACC”, for which the binding signal is 1.56 ± 0.0899 log2FC.
Turning to “CTCGAGGATATCAAGATCTGGCCTCGGCGCGTGGAGAGGAACCTCTAGCTAGCCGACTCACTATAGGGATAATCGCCCTGAGCAAAGACC”, the binding signal was 0.18 ± 0.105 log2FC.
With “CTCGAGGATATCAAGATCTGGCCTCGGCCGCGGCCGCGGAACCTCTAGCTAGCCGACTCACTATAGGGATAATCGCCCTGAGCAAAGACC”, the binding signal is 0.0714 ± 0.102 log2FC.
In the case of “CTCGAGGATATCAAGATCTGGCCTCGGCGCGTGGCGTGGAACCTCTAGCTAGCCGACTCACTATAGGGATAATCGCCCTGAGCAAAGACC”, the binding signal was found to be 0.0995 ± 0.108 log2FC.
In turn, “CTCGAGGATATCAAGATCTGGCCTCGGCGCGAGGGCGGGAACCTCTAGCTAGCCGACTCACTATAGGGATAATCGCCCTGAGCAAAGACC” returned a binding signal of 0.751 ± 0.109 log2FC.
The sequence “CTCGAGGATATCAAGATCTGGCCTCGGCGCGTGGTGCGGAACCTCTAGCTAGCCGACTCACTATAGGGATAATCGCCCTGAGCAAAGACC” returned a binding signal of 0.41 ± 0.0906 log2FC.
In turn, “CTCGAGGATATCAAGATCTGGCCTCGGCGCGTGGACGGGAACCTCTAGCTAGCCGACTCACTATAGGGATAATCGCCCTGAGCAAAGACC” displayed a binding signal of 0.177 ± 0.113 log2FC.
The sequence “CTCGAGGATATCAAGATCTGGCCTCGGCCGCCCACGGGGAACCTCTAGCTAGCCGACTCACTATAGGGATAATCGCCCTGAGCAAAGACC” had a binding signal of 1.11 ± 0.0917 log2FC.
“CTCGAGGATATCAAGATCTGGCCTCGGCCGCCCACAAGGAACCTCTAGCTAGCCGACTCACTATAGGGATAATCGCCCTGAGCAAAGACC” showed a binding signal of 0.545 ± 0.102 log2FC.
Take “CTCGAGGATATCAAGATCTGGCCTCGGCGCGTGGTGAGGAACCTCTAGCTAGCCGACTCACTATAGGGATAATCGCCCTGAGCAAAGACC”: the binding signal came out at 0.258 ± 0.102 log2FC.
With “CTCGAGGATATCAAGATCTGGCCTCGGCGCGTGGGCCGGAACCTCTAGCTAGCCGACTCACTATAGGGATAATCGCCCTGAGCAAAGACC” the figure was 2.26 ± 0.0976 log2FC; with “CTCGAGGATATCAAGATCTGGCCTCGGCGCGTGGTGTGGAACCTCTAGCTAGCCGACTCACTATAGGGATAATCGCCCTGAGCAAAGACC”, 0.166 ± 0.105 log2FC; with “CTCGAGGATATCAAGATCTGGCCTCGGCGCGTGGTTCGGAACCTCTAGCTAGCCGACTCACTATAGGGATAATCGCCCTGAGCAAAGACC”, 0.121 ± 0.0856 log2FC.
With “CTCGAGGATATCAAGATCTGGCCTCGGCGCGGAGGCGGGAACCTCTAGCTAGCCGACTCACTATAGGGATAATCGCCCTGAGCAAAGACC” the figure was 1.88 ± 0.11 log2FC; with “CTCGAGGATATCAAGATCTGGCCTCGGCTGGTGGGCGGGAACCTCTAGCTAGCCGACTCACTATAGGGATAATCGCCCTGAGCAAAGACC”, 1.81 ± 0.0735 log2FC; with “CTCGAGGATATCAAGATCTGGCCTCGGCGCGTGGTCAGGAACCTCTAGCTAGCCGACTCACTATAGGGATAATCGCCCTGAGCAAAGACC”, 0.198 ± 0.102 log2FC.
The sequence “CTCGAGGATATCAAGATCTGGCCTCGGCCGCCCAAAAGGAACCTCTAGCTAGCCGACTCACTATAGGGATAATCGCCCTGAGCAAAGACC” registered a binding signal of 0.0465 ± 0.0996 log2FC.
The sequence “CTCGAGGATATCAAGATCTGGCCTCGGCCCGTGGGCGGGAACCTCTAGCTAGCCGACTCACTATAGGGATAATCGCCCTGAGCAAAGACC” registered a binding signal of 3.06 ± 0.0841 log2FC.
In turn, “CTCGAGGATATCAAGATCTGGCCTCGGCGCGTGGATGGGAACCTCTAGCTAGCCGACTCACTATAGGGATAATCGCCCTGAGCAAAGACC” displayed a binding signal of 0.000457 ± 0.106 log2FC.
The same measure for “CTCGAGGATATCAAGATCTGGCCTCGGCGGTTGGGCGGGAACCTCTAGCTAGCCGACTCACTATAGGGATAATCGCCCTGAGCAAAGACC”: 0.0831 ± 0.0849 log2FC; for “CTCGAGGATATCAAGATCTGGCCTCGGCCGCCCACCGGGAACCTCTAGCTAGCCGACTCACTATAGGGATAATCGCCCTGAGCAAAGACC”: 0.114 ± 0.0972 log2FC; for “CTCGAGGATATCAAGATCTGGCCTCGGCGCGTGGGACGGAACCTCTAGCTAGCCGACTCACTATAGGGATAATCGCCCTGAGCAAAGACC”: 1.73 ± 0.101 log2FC.
In turn, “CTCGAGGATATCAAGATCTGGCCTCGGCCGCCCAGACGGAACCTCTAGCTAGCCGACTCACTATAGGGATAATCGCCCTGAGCAAAGACC” had a binding signal of 0.0722 ± 0.0958 log2FC.
“CTCGAGGATATCAAGATCTGGCCTCGGCCGCACACGCGGAACCTCTAGCTAGCCGACTCACTATAGGGATAATCGCCCTGAGCAAAGACC” had a binding signal of 0.422 ± 0.0927 log2FC.
The same measure for “CTCGAGGATATCAAGATCTGGCCTCGGCGCGTGGTCGGGAACCTCTAGCTAGCCGACTCACTATAGGGATAATCGCCCTGAGCAAAGACC”: 0.471 ± 0.1 log2FC; for “CTCGAGGATATCAAGATCTGGCCTCGGCCGCCCACGCGGAACCTCTAGCTAGCCGACTCACTATAGGGATAATCGCCCTGAGCAAAGACC”: 2.69 ± 0.0695 log2FC.
As to “CTCGAGGATATCAAGATCTGGCCTCGGCGTTCCACGCGGAACCTCTAGCTAGCCGACTCACTATAGGGATAATCGCCCTGAGCAAAGACC”, the binding signal was determined as 0.016 ± 0.0847 log2FC.
Turning to “CTCGAGGATATCAAGATCTGGCCTCGGCATGTGGGCGGGAACCTCTAGCTAGCCGACTCACTATAGGGATAATCGCCCTGAGCAAAGACC”, the binding signal came to 2.94 ± 0.0778 log2FC.
With “CTCGAGGATATCAAGATCTGGCCTCGGCACCTGGGCGGGAACCTCTAGCTAGCCGACTCACTATAGGGATAATCGCCCTGAGCAAAGACC” the figure was 0.068 ± 0.0997 log2FC.
Sequence “CTCGAGGATATCAAGATCTGGCCTCGGCGCGTCGGCGGGAACCTCTAGCTAGCCGACTCACTATAGGGATAATCGCCCTGAGCAAAGACC” registered a binding signal of 0.627 ± 0.116 log2FC.
In turn, “CTCGAGGATATCAAGATCTGGCCTCGGCGTCCCACGCGGAACCTCTAGCTAGCCGACTCACTATAGGGATAATCGCCCTGAGCAAAGACC” returned a binding signal of 0.365 ± 0.0872 log2FC.
With “CTCGAGGATATCAAGATCTGGCCTCGGCGTTTGGGCGGGAACCTCTAGCTAGCCGACTCACTATAGGGATAATCGCCCTGAGCAAAGACC” the figure was 0.123 ± 0.0893 log2FC; with “CTCGAGGATATCAAGATCTGGCCTCGGCCGCCCTCGCGGAACCTCTAGCTAGCCGACTCACTATAGGGATAATCGCCCTGAGCAAAGACC”, 0.0695 ± 0.102 log2FC.
Sequence “CTCGAGGATATCAAGATCTGGCCTCGGCAGACCACGCGGAACCTCTAGCTAGCCGACTCACTATAGGGATAATCGCCCTGAGCAAAGACC” came in with a binding signal of 0.0219 ± 0.102 log2FC.
As for “CTCGAGGATATCAAGATCTGGCCTCGGCGCGTGGGATGGAACCTCTAGCTAGCCGACTCACTATAGGGATAATCGCCCTGAGCAAAGACC”, the binding signal came to 2.17 ± 0.107 log2FC.
Regarding “CTCGAGGATATCAAGATCTGGCCTCGGCCGCCCACAGGGAACCTCTAGCTAGCCGACTCACTATAGGGATAATCGCCCTGAGCAAAGACC”, the binding signal worked out at 0.494 ± 0.158 log2FC.
“CTCGAGGATATCAAGATCTGGCCTCGGCCCCCCACGCGGAACCTCTAGCTAGCCGACTCACTATAGGGATAATCGCCCTGAGCAAAGACC” yielded a binding signal of 0.155 ± 0.108 log2FC.

The record behind these values is paper doi:10.1101/2024.03.05.583629.
